CHT inh = inhibitors of human choline transporter CHT | CHT-expressing cells, membrane potential dye, choline response; active compounds read low | B-score at 10 µM | 310,000 compounds, 0.86% hits | AID 488975, 2010;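 active means B-score over 3 SD under the library average, and starting fluorescence ratio not unusually high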;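 further: choline stimulus applied at its EC90 after an EC20 pre-addition; B-score computed on integrated fluorescence ratio after choline addition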
TMEM16A act = TMEM16A chloride channel activators or potentiators, primary screen, cell-based, HTS. B-score at 10 µM. Anoctamin-1 (Mus musculus), Q8BHY3. HEK293 TMEM16A/YFP-H148Q/I152L, iodide quench fluorescence; active compounds read low. AID 623877, 2012. 340,000 compounds, 0.3% hits;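 active means fluorescence-ratio B-score plate-corrected deviation score at least 3 library SD below zero, with starting fluorescence score within 5 deviations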;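 further: channel opened by trigger with iodide after compound preincubation; score built on the fluorescence ratio of max minus min over baseline; more negative score means more quench and so TMEM16A activation or potentiation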
ANO1 block = TMEM16A chloride channel inhibitors, primary screen, cell-based, HTS; Anoctamin-1 (Mus musculus), Q8BHY3; normalized B-score (activity score, 25-100; higher = stronger inhibition) at 10 µM; 310,000 compounds, 1.2% hits; AID 588511, 2011; HEK293 TMEM16A/YFP iodide influx fluorescence, ionomycin;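 active means ratio plate-corrected score three or more library SD toward inhibition, starting fluorescence score within five deviations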;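 further: score derived from kinetic fluorescence span divided by baseline fluorescence per well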
GPR7 antagonist = GPR7 receptor antagonists, primary screen, cell-based, fluorescence, single concentration | inhibition, % at 4.4 µM | GPR7-expressing cells, fluorescence antagonist assay | 290,000 compounds, 1.1% hits; in the data active means inhibition above about 16%, passing the limit was not always enough;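 further: cells stimulated with the agonist NPW; 0% = agonist with vehicle and 100% = vehicle without agonist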
Target sequence (P48145 whole entry, looked up): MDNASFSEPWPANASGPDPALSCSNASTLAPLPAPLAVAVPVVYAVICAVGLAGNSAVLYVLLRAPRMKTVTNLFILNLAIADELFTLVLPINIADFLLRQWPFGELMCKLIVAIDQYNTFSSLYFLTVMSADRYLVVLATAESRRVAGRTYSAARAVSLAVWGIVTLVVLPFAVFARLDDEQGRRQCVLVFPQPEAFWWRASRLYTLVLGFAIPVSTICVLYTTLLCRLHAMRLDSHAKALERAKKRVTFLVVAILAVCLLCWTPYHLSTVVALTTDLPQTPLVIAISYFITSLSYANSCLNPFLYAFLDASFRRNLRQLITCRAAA
CHT PAM = CHT positive allosteric modulators, primary screen, cell-based, membrane potential dye, choline EC20 | B-score at 10 µM | 310,000 compounds, 0.49% hits | CHT-expressing cells; active compounds read high; LV-AA mutant CHT in HEK293 cells | High affinity choline transporter 1 (Homo sapiens), Q9GZV3 | AID 488977, 2010;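 active means initial fluorescence not abnormally high and integrated response B-score, plate-corrected, over 3 SD above library mean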
Kir21 inh = inhibitors of mouse Kir2.1 inward-rectifier potassium channel; AID 1672, 2009; HEK293-Kir2.1, FluxOR thallium flux fluorescence; active compounds read low; 310,000 compounds, 0.85% hits; B-score at 10 µM; Inward rectifier potassium channel 2 (Mus musculus), P35561;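 active means fluorescence ratio B-score at or below minus 3 SD of library scores, with starting-brightness B-score within 2 SD, cut at about -4.2 in these data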;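 further: channel flux triggered by added potassium and thallium sulfate stimulus; B-score of peak minus minimum fluorescence over baseline after thallium stimulus; more negative B-score means stronger Kir2.1 block with less thallium influx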
TMEM16A reconf = TMEM16A chloride channel inhibitors, confirmation, cell-based, re-confirmation | shares compounds with ANO1 block | HEK293 TMEM16A/YFP-H148Q, iodide quench fluorescence; ionomycin added to raise cell calcium | inhibition, % at 10 µM | 2,300 compounds, 39% hits;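 active means mean duplicate percent inhibition, scaled so buffer wells are 0 and the reference blocker 100, over three buffer SD above buffer mean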
HEK293 Ca mobil = calcium mobilization in TMEM16A/YFP HEK293 cells, confirmation, counter-screen for TMEM16A inhibitor project; Fluo4 calcium mobilization; AID 652231, 2013; calcium response (% of ionomycin), % at 10 µM; shares compounds with ANO1 block; 2,300 compounds, 2% hits;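 active means duplicate-averaged calcium signal over 20% of the ionomycin maximum, relative to buffer baseline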;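 further: each well's signal is peak minus trough fluorescence divided by its pre-addition baseline; 0% = buffer wells and 100% = ionomycin wells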
YFP-HEK293 quench = iodide YFP quench changes in parental YFP-HEK293, counter-screen for TMEM16A inhibitor project, cell-based; shares compounds with ANO1 block; ionomycin; YFP ratio F(max-min)/F0 at 10 µM; 2,300 tested, under 10 active;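 active means yellow fluorescent protein signal ratio exceeding the buffer control mean by over 5 SD of those controls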;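 further: ratio is mean of duplicate wells from kinetic YFP trace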
ClC-1 inh = ClC-1 chloride channel inhibition, selectivity assay for TMEM16A inhibitor project, cell-based, voltage-dependent ClC-1; shares compounds with ANO1 block; CHO ClC-1-YFP, iodide influx fluorescence quench; iodide control reads 0, buffer control 100; ratio percent, % at 10 µM; 2,300 tested, under 10 active; AID 652236, 2013;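 active means duplicate-mean ratio percent above the mean of iodide-only control wells, which defines zero, plus 5 of their SD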;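 further: higher percent means stronger block of ClC-1 iodide influx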
* marks the source's active call; other numbers are inactive results; i = inactive; · = no result shown. Compounds with a hit are over-represented: about 3.7% of the library has one in this group of screens.

SMILES	CHT inh	TMEM16A act	ANO1 block	GPR7 antagonist	CHT PAM	Kir21 inh	TMEM16A reconf	HEK293 Ca mobil	YFP-HEK293 quench	ClC-1 inh
O=S(=O)(NNc1ncc(C(F)(F)F)cc1Cl)c1ccc(F)cc1F	·	i	·	·	·	·	·	·	·	·
O=C(CSc1nnc(-c2ccncc2)n1Cc1ccco1)Nc1nc(-c2ccccc2)cs1	i	i	25*	-3	i	0.28	30%*	i	-1.1	-6
O=S(=O)(NC1CCCCC1N1CCN(c2cccc(Cl)c2)CC1)c1ccccc1 (stereo unspecified)	i	i	i	-6	i	1.6	·	·	·	·
CN1CCN(C(=O)/C(=C/c2ccccc2)c2ccccc2)CC1	i	i	25*	-6	i	0.26	i	i	-0.95	-2
Cc1nn(C)cc1S(=O)(=O)Nc1ccc(C(F)(F)F)cc1	i	i	i	-6	i	0.86	·	·	·	·
CCOc1ccc(CONS(=O)(=O)c2ccc(NC(C)=O)cc2)cc1Cl	i	i	25*	9	i	-0.08	23%*	i	-1.1	-8
COc1cc(CNC(C)(C)CO)cc(Br)c1OCc1ccccc1	i	i	i	3	i	-0.07	·	·	·	·
CN1CCN(/N=C/c2ccc(N(c3ccccc3)c3ccccc3)cc2)CC1	i	i	100*	-17	i	-0.13	32%*	i	-0.93	-3
COc1ccc(NC(=O)c2ccccc2NS(=O)(=O)c2ccc(C)cc2)c([N+](=O)[O-])c1	i	i	i	-8	i	-0.22	·	·	·	·
O=C(CCNC(=O)c1ccc([N+](=O)[O-])cc1)NCc1cccs1	·	i	·	·	·	·	·	·	·	·
CCN(c1ccccc1)S(=O)(=O)c1cc(NC(=O)COC(=O)C2CC2)ccc1Cl	i	i	100*	-12	i	0.19	i	i	-0.9	-4
Cc1ccc(Cl)cc1NC(=S)N(CCN(C)C)C(C)c1ccccn1 (stereo unspecified)	i	i	i	-21	i	-0.01	·	·	·	·
NC(=O)CSc1nnc(-c2cccs2)n1Cc1ccco1	i	i	i	-7	i	1.2	·	·	·	·
COc1ccc(N(CC(=O)NCCSCc2ccc(C)cc2)S(=O)(=O)c2ccccc2)cc1	i	i	25*	-18	i	1.4	i	i	-1.2	0
O=C(/C=N/O)Nc1ccc2sc3ccccc3c2c1	i	i	i	2	i	-0.65	·	·	·	·
N#Cc1c(Cl)nsc1NN	i	i	i	-6	i	1.5	·	·	·	·
CC1CN(CC(=O)Nc2cccc(C(=O)Nc3cccc(C(F)(F)F)c3)c2)CC(C)O1 (stereo unspecified)	i	i	i	6	i	-1.2	·	·	·	·
CC1CCN(C(=O)COC(=O)c2cc3ccccc3oc2=O)CC1	·	i	·	·	·	·	·	·	·	·
CC1(C)C(CO)=CC(=O)C2=C1SCC(=O)N2	i	i	100*	-12	i	-0.08	i	i	-1.1	2
CC1CCN(C(=O)c2[nH]cnc2C(=O)N[C@@H](C)c2ccccc2)CC1	·	i	·	·	·	·	·	·	·	·
CCC(=O)N(CC)C1=C(O)c2ccccc2C(=O)C1=O	i	i	25*	4	i	-4.6*	26%*	i	-0.78	-10
Cc1oncc1C(=O)N1CCCC(CO)(Cc2ccc(F)cc2F)C1 (stereo unspecified)	i	i	i	-9	i	-2	·	·	·	·
Cc1ccc(Nc2nc(-c3c(C)nc4ccccn34)cs2)cc1	i	i	25*	18	i	-0.14	32%*	i	-1.4	-16
CNC(=O)c1c(NC(=O)c2ccc(S(=O)(=O)N3CCCc4ccccc43)cc2)sc2c1CCN(C)C2	i	i	i	-2	i	-1.8	i	i	-0.85	-2
CCOc1ccc(-c2nnn(CC(=O)c3ccc4c(c3)OCCO4)n2)cc1OCC	i	i	25*	-14	i	-1.1	18%*	i	-1	-10
SMILES	CHT inh	TMEM16A act	ANO1 block	GPR7 antagonist	CHT PAM	Kir21 inh	TMEM16A reconf	HEK293 Ca mobil	YFP-HEK293 quench	ClC-1 inh
COc1cc(Cl)c(C)cc1NC(=O)CN(C)Cc1cccc(OC)c1OC	i	i	25*	-8	i	-2.9	20%*	i	-1	-4
Cc1nc(-c2cccc(NC(=O)COc3ccc(Cl)cc3)c2)cs1	i	i	25*	-21	i	-0.12	i	i	-1.1	-5
COc1ccc(CCNC(=O)c2cc(-c3ccncc3)nc3ccc(S(=O)(=O)N4CCOCC4)cc23)cc1OC	i	i	i	0	i	-1.2	·	·	·	·
CCCOc1ccc(C(=O)CCC(=O)OCC(=O)N2CCN(S(=O)(=O)c3ccc(C)cc3C)CC2)cc1	·	i	·	·	·	·	·	·	·	·
CN(C)S(=O)(=O)c1ccc(NC(=O)Cc2ccc(S(=O)(=O)N3CCOCC3)s2)cc1	i	i	i	-2	i	-0.62	·	·	·	·
CSc1ccc(CN(C)C(=O)c2ccc(S(=O)(=O)Nc3ccccc3)cc2)cc1	i	i	25*	·	i	0.54	i	i	-1.2	-12
COC(=O)c1ccc(OCC(O)CNC2CCCC2)cc1 (stereo unspecified)	i	i	i	2	i	-2.3	·	·	·	·
CCCCSc1nc2sc3c(c2c(=O)[nH]1)CC(C)(CC)OC3 (stereo unspecified)	i	i	i	-25	i	1.1	·	·	·	·
CC1CN(C(=O)CCC(=O)N2CCN(c3cccc(C(F)(F)F)c3)CC2)c2ccccc2O1 (stereo unspecified)	i	i	25*	0	i	-2.3	20%*	i	-0.95	-4
CN(C(=O)c1ccc(OC2CCN(Cc3ccccn3)CC2)cc1)C1CCCCC1	i	i	i	-1	i	-2	·	·	·	·
Cc1cc(C)n2nc(C)c(Br)c2n1	i	i	i	-4	i	-0.83	·	·	·	·
CCCC(=O)c1ccc(N2CCN(C(=O)c3ccccc3Br)CC2)c(F)c1	i	i	100*	-10	i	-0.26	20%*	i	-0.88	-4
Cc1cc(C(=O)COc2ccc(-c3nnco3)cc2)c(C)n1Cc1ccccc1	i	i	100*	8	i	-2.3	18%*	i	-0.84	-16

Screens as filed in PubChem.
